Screening data deposited in PubChem BioAssay by several laboratories.
GLD-1 RNA inh – GLD-1-TGE RNA interaction inhibition (C. elegans); Q17339; purified GLD-1 + fluorescein TGE RNA, fluorescence polarization; inhibition, % at 5.96 µM; 320,000 tested, 0.44% active;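 active = percent inhibition above a per-plate cutoff, the plate mean of test compounds plus 3 SD, cut at about 30% in these data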;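 also: 0% = DMSO wells with GLD-1 and probe and 100% = wells lacking GLD-1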
MEX-5 binding – C. elegans MEX-5 TCR-2 RNA binding activity. Q9XUB2. MEX-5/FITC-TCR2 RNA binding, fluorescence polarization; stronger effect = lower value. activity score (negative = inhibition of binding), % at 10 µM. 300,000 tested, 0.38% active. AID 1832;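 active = inhibition past about -25% in most replicates, and total fluorescence under double the plate's negative control median, limit read from the data; inconclusive = replicates evenly split on the limit, or fluorescence at least double controls; inactive = too little inhibition in most replicates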;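 also: 0% = DMSO and -100% = 5 µM competing unlabeled TCR2 RNA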
MCL1-BIM inh – disrupts human MCL1 binding to BIM-BH3 peptide | Q07820 | GST-MCL1 / FITC-Bim-BH3 fluorescence polarization | inhibition, % at 10.9 µM | 320,000 tested, 0.68% active;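 active = inhibition above the mean inhibition of all tested compounds plus 3 SD, set per campaign, cut at about 40% in these data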;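 also: 0% = DMSO wells and 100% = unlabeled Bim-BH3 peptide control; higher means more loss of mP so more displacement of Bim peptide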
Target sequence (Q07820 whole entry, looked up): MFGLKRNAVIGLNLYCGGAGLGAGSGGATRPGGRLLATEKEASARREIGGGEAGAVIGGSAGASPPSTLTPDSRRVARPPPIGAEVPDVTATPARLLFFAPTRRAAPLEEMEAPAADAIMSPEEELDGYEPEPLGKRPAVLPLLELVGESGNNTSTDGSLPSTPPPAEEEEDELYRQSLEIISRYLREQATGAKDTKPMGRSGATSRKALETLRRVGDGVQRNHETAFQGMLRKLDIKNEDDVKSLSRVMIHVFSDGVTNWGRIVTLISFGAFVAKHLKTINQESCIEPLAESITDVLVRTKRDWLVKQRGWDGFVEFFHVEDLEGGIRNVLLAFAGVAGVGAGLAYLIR
EBV gp42 inh – EBV gp42 inhibition | Q1HVG2 | Fluorescence polarization binding assay, mP read-out | inhibition, % (tested at 21.74 µM) | 220,000 tested, 0.42% active | AID 1085; in the data active = inhibition above about 50%
Target sequence (Q1HVG2 whole entry, looked up): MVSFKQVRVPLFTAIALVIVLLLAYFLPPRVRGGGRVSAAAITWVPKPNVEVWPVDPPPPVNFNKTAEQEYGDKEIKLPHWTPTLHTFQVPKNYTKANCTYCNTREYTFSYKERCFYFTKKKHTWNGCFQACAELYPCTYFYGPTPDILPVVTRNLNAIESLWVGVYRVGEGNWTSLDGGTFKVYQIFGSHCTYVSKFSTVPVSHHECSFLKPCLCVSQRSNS
E coli Lon inh – inhibitors of E. coli Lon protease; 360,000 tested, 0.42% active; purified E. coli Lon protease, fluorescence polarization; inhibition, % at 7.94 µM; P0A9M0; in the data active = inhibition above about 13%, passing the limit was not always enough;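 also: 0% = enzyme with probe and DMSO and 100% = no enzyme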
Bcl-xL primary – blocks human Bcl-xL binding to Bim BH3 peptide | Q07817 | GST-Bcl-xL / FITC-Bim BH3 peptide fluorescence polarization | inhibition, % at 10.9 µM | 320,000 tested, 0.7% active | AID 2129;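 active = inhibition above the mean of all tested compounds plus 3 SD, cutoff set per campaign, cut at about 30% in these data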;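 also: 0% = DMSO wells and 100% = unlabeled Bim-BH3 peptide competitor; inhibitors lower millipolarization by displacing the labeled peptide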
BCLXL inh confirm – counter-screen for MCL1 inhibitors: confirmation of human Bcl-xL inhibitors. shares compounds with MCL1-BIM inh. GST-Bcl-xL / FITC-Bim BH3 peptide FP binding. 1,700 tested, 54% active. inhibition, % at 10.9 µM;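 active = inhibition above a cutoff equal to the mean inhibition of all tested compounds plus 3 SD, cut at about 30% in these data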;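 also: 0% = DMSO wells and 100% = unlabeled Bim BH3 control peptide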
MCL1 BIM confirm – MCL1-BIM-BH3 interaction inhibition, confirmation; shares compounds with MCL1-BIM inh; GST-MCL1 / FITC-Bim-BH3 fluorescence polarization; inhibition, % at 10.9 µM; 1,700 tested, 61% active; AID 2168;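 active = inhibition above the average of all tested compounds plus 3 SD, cut at about 40% in these data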;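 also: 0% = DMSO wells and 100% = unlabeled Bim-BH3 control peptide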
* hit, by the source's call; ? = inconclusive; . = no result shown. The list is not random: actives were taken first. Their share in the collection is about 1.5%.

SMILES	GLD-1 RNA inh	MEX-5 binding	MCL1-BIM inh	EBV gp42 inh	E coli Lon inh	Bcl-xL primary	BCLXL inh confirm	MCL1 BIM confirm
N#Cc1c(SCC(=O)Nc2nccs2)sc2c(O)cc(=O)[nH]c12	-5	-7	50*	.	-33	17	15	14
COCCn1c(=N)c(S(=O)(=O)c2ccc(F)cc2)cc2c(=O)n3ccccc3nc21	-5	-8	-10	.	-7	0	.	.
CC(C)C(NC(=O)c1c(F)cccc1F)C(=O)NCCc1ccc(S(N)(=O)=O)cc1 (stereo not drawn)	-1	0	12	.	3	4	.	.
CC(NC(=O)c1cc2sccc2n1C)c1ccc2c(c1)OCCO2 (stereo not drawn)	8	3	178*	-15	-10	3	1	4
CC1(C)CC(NS(=O)(=O)c2ccc(S(N)(=O)=O)cc2)CC(C)(C)N1	89*	-8	118*	.	10	97*	11	4
O=C(O)c1c2c(nc3ccccc13)/C(=C/c1ccc(O)cc1)CC2	10	-30*	54*	1	2	36*	34*	54*
C/C(=N\NC(=O)c1cc(O)ccc1O)c1cccc(NC(=O)c2ccc(Cl)cc2)c1	13	0	48*	.	3	27	28	47*
C=CCn1c(SCC(=O)c2ccc(O)c(O)c2)nnc1-c1ccccc1OC	3	-4	54*	-6	7	9	9	18
Cc1ccc(NC(=O)CN(C)C(=O)c2ccc(Sc3nncn3C)c([N+](=O)[O-])c2)cc1	3	.	2	.	-5	2	.	.
O=C(C[n+]1cc(Br)cc2ccccc21)c1ccc(Cl)cc1	-36	2	86*	.	-19	84*	23	35
CC1CCN(c2ccc3c(c2)S(=O)(=O)c2cccc(C(=O)NC4CCCCC4)c2C3=O)CC1	7	.	-67	.	-47	-14	.	.
COc1ccc(C(=O)NCCc2nnc3ccc(SCC(=O)NCc4ccccc4)nn23)cc1	-6	1	7	.	1	2	.	.
CC1(c2cccc(Br)c2)NC(=O)N(CC(=O)Nc2cccnc2Cl)C1=O (stereo not drawn)	-1	1	-3	.	-13	2	.	.
O=C(Nc1cccc(F)c1)/C(=C\c1cccnc1)NC(=O)c1ccco1	0	-1	-1	-21	-5	1	.	.
O=C(c1nc2n(n1)C(c1ccc(Cl)cc1)C=C(c1ccccc1)N2)N1CCOCC1 (stereo not drawn)	48*	-16	75*	77*	12	65*	71*	89*
O=C(NN1CCCCCC1)c1ccccc1F	.	.	.	.	1	.	.	.
C(=N\N1CCOCC1)/c1cn(-c2ccccc2)nc1-c1ccccc1	13	-1	-2	-25	-11	4	.	.
COc1ccc(C2C(C(=O)c3cccs3)=C(O)C(=O)N2c2nnc(C)s2)cc1OC (stereo not drawn)	70*	-60*	83*	91*	38*	84*	128*	154*
O=C(N/N=C/c1ccc(F)cc1)c1cc(-c2ccco2)nc2ccccc12	6	-8	64*	83*	-3	11	33*	80*
O=C1CC(c2ccc(O)c(O)c2)Oc2c1ccc(O)c2O (stereo not drawn)	6	.	70*	-1	-9	15	20	78*
O=C(O)c1ccc(/C=C2\CCCc3c2nc2ccccc2c3C(=O)O)cc1	1	-4	0	.	5	5	.	.
O=C1/C(=C/c2cccc(Cl)c2)CSc2sccc21	3	2	56*	-5	-3	6	9	5
Cc1ccc(C)n1-c1cc([N+](=O)[O-])ccc1-n1ccnc1	-8	.	-1	-16	-2	3	.	.
O=S(=O)(NC1c2cccc3cccc(c23)C1Sc1ncccn1)c1ccccc1 (stereo not drawn)	10	1	6	11	0	0	.	.
CCN1CCc2c(sc(N)c2C(N)=O)C1	23	-21	64*	8	2	61*	30	34
SMILES	GLD-1 RNA inh	MEX-5 binding	MCL1-BIM inh	EBV gp42 inh	E coli Lon inh	Bcl-xL primary	BCLXL inh confirm	MCL1 BIM confirm
CCN1CCN(Cc2ccc(NC(=O)c3ccc(C)c(NC(=O)c4ccc5n[nH]nc5c4)c3)cc2C(F)(F)F)CC1	-6	12	-3	-8	5	5	.	.
N=c1n(CCCOc2ccccc2Cl)c2ccccc2n1CC(N)=O	2	2	5	-19	2	6	.	.
Cc1ccc(N2C(=O)[C@@H]3[C@H](C2=O)C2CCCN2[C@@H]3C(=O)c2ccccc2)cc1 (stereo partly drawn)	48*	-16	81*	42	22	78*	64*	76*
COc1cc2c3nnc(-c4ccc(F)cc4)c-3cn(Cc3ccc(F)cc3)c2cc1OC	-11	?	58*	-92	-24	72*	84*	83*
Cc1cccc(C)c1CC(=O)N1CCOCC1	6	0	7	.	-3	4	.	.
Oc1ccc(O)c(/C(=N/Nc2ccccc2)c2ccccc2)c1	1	-4	49*	.	.	26	17	13
O=C(c1ccccc1)c1ccc(O)cc1O	79*	?	154*	67*	-10	134*	123*	137*
COc1cc(OC)c(NC(=O)Cc2cccs2)cc1Cl	-1	2	1	.	10	0	.	.
CC(C)C[C@@H]1COc2cccc(N3CCSCC3)c2S(=O)(=O)N1	.	.	.	.	-11	.	.	.
COC(=O)Cn1c2ccc(C)cc2c2nc3ccccc3nc21	.	0	.	.	5	.	.	.
COc1cccc(C(=O)N2CCN(C(=O)C3CC3)CC2)c1	.	1	.	.	2	.	.	.
O=C(Nc1ccc2c(c1)nc1n2CCN(C2CCCCC2)C1)NC1CCCCC1	28	-8	67*	83*	.	57*	44*	54*
CC(C)OC(=O)CC(=O)c1sc2nc3c(cc2c1N)CN(C)CC3	53*	-31*	98*	69*	.	84*	60*	72*
Cc1ccc(N=Cc2cccc(O)c2O)c(C)c1	7	0	60*	-17	9	27	20	20
COc1cc(NCCCCCCCN)c2ncccc2c1	-7	-4	1	-14	-5	4	.	.
COc1ccc(-c2cc(=O)oc3c(O)c(O)ccc23)cc1	2	-6	68*	.	15	10	72*	93*
CCc1nc2c(OCc3ccccc3C)cccn2c1N(C)C(=O)C(C)C	.	.	.	.	-2	.	.	.
CC(=O)NC(CCCN1C(=O)c2ccccc2C1=O)c1nnn(C)n1 (stereo not drawn)	1	-1	3	-15	-4	8	.	.
O=C(CSc1nc2ccccc2s1)Nc1cc(S(=O)(=O)N2CCOCC2)ccc1O	3	-3	43*	-17	9	16	23	49*
